Assays:
[1] = test system: Human papillomavirus type 1a protein E7 (residues 44-93); test: HPV1a E7 fragment binders on microarrays, primary screen, biochemical, small-molecule microarray, residues 44-93, 635 nm fluorescence (AID 1108); details: small-molecule microarray binding, fluorescence 635 nm; higher = more signal;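 further: E7 fragment applied at 1 µg/mL in TBST for 1 h at 4 C; score combines spot fluorescence with its signal to noise ratio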
[2] = modulators of HCV replicon luciferase signal, primary screen, HCV replication inhibitor project, Huh7 cells, luciferase reporter (AID 1109); details: 48 h, higher = more signal;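 further: huh7 hepatoma cells harbouring a luciferase neomycin HCV replicon reporter; luciferase luminescence as measure of HCV replicon replication; test concentration not given here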
[3] = molecular target: Left-right determination factor 2 (Homo sapiens) (UniProt O00292); test: LEFTY2 binders on small-molecule microarrays, primary screen, biochemical, small-molecule microarray, 635 nm fluorescence scan (AID 1110); details: LEFTY2 binding, higher = more signal
[4] = molecular target: Calmodulin-1 (Homo sapiens) (UniProt P0DP23); test: CALM1 binders on microarrays, EGTA buffer, profiling panel, biochemical, small-molecule microarray, Cy5-labelled CALM1 (AID 1111); details: Cy5-CALM1 binding fluorescence, higher = more signal;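 further: labelled calmodulin applied in Tris saline Tween buffer holding calcium plus EGTA and DTT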
[5] = molecular target: Calmodulin-1 (Homo sapiens) (UniProt P0DP23); test: calcium-bound CALM1 binders on microarrays, profiling panel, artefact control for SMM control-protein annotation, biochemical, small-molecule microarray, Cy5-labelled CALM1, plus calcium (AID 1112); details: Cy5-CALM1 binding fluorescence, higher = more signal;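 further: score merges spot fluorescence with signal to noise from triplicate slides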
[6] = small-molecule microarray binders of probe aWnt5a, primary screen, biochemical, biotinylated probe, 635/667 nm fluorescence (AID 1113); details: higher = more signal;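 further: score merges 667 nm fluorescence intensity with signal-to-noise per printed feature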
[7] = small-molecule microarray binders of probe aShh, primary screen, biochemical, biotinylated probe, 635/667 nm fluorescence (AID 1114); details: higher = more signal;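 further: probe is biotin-labelled aShh protein from a stem cell growth factor screen; measures binding of labelled protein to compounds printed on the slide; score merges feature fluorescence at 667 nm with signal-to-noise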
[8] = small-molecule microarray binders of probe aNog, primary screen, biochemical, biotinylated probe, 635/667 nm fluorescence (AID 1115); details: higher = more signal;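 further: probe is biotinylated aNog protein used at 0.15 µg/mL for 1 h at 4 C; z-score combines 667 nm fluorescence of each spot with its signal to noise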
[9] = molecular target: Torsin-1A-interacting protein 1 (Homo sapiens) (UniProt Q5JTV8); test: LAP1 binders from COS7 cell lysate, primary screen, small-molecule microarray, 635/667 nm fluorescence (AID 1116); details: COS7-hLAP1 lysate binding, 635 nm fluorescence, higher = more signal
[10] = molecular target: Alpha-bungarotoxin (Bungarus multicinctus) (UniProt P60615); test: alpha-bungarotoxin binders on microarray, profiling panel, artefact control for SMM control protein annotation, biochemical, small-molecule microarray, Alexa647 label, 635/667 nm fluorescence (AID 1117); details: alpha-BTX-A647 binding fluorescence, higher = more signal
Alpha-bungarotoxin (Bungarus multicinctus), sequence (P60615 whole entry, looked up): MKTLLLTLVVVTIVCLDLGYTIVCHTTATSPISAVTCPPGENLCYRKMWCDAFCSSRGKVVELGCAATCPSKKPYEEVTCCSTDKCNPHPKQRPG

Left-right determination factor 2 (Homo sapiens), sequence (O00292 whole entry, looked up): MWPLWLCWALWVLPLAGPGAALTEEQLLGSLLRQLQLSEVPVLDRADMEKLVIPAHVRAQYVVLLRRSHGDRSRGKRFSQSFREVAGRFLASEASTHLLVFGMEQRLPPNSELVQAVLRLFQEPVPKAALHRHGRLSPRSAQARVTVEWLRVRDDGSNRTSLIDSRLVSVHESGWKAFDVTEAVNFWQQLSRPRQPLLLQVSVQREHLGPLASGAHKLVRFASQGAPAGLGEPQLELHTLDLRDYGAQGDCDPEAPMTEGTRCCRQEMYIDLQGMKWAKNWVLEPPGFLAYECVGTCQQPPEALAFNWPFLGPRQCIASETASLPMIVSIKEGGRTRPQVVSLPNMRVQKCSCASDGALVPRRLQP
Torsin-1A-interacting protein 1 (Homo sapiens), sequence (Q5JTV8 whole entry, looked up): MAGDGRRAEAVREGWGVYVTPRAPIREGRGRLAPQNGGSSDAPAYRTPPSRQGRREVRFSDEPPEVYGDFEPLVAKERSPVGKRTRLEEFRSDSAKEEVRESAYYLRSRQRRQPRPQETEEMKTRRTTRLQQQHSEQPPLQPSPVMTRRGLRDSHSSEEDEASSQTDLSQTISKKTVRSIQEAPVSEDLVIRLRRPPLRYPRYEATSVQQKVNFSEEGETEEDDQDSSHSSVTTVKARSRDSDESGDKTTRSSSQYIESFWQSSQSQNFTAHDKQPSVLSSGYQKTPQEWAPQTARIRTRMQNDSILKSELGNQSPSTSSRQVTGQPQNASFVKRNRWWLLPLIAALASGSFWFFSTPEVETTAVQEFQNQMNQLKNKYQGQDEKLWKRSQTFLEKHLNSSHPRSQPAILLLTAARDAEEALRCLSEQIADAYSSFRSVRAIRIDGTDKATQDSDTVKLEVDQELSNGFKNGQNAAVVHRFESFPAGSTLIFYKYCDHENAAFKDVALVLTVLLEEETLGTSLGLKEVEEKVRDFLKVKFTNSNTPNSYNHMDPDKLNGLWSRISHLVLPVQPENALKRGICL

COc1ccc([Si](C)(C)[C@H]2[C@H](CCO)O[C@@]3(C(=O)N(Cc4ccccc4)c4ccc(N5CCCCC5=O)cc43)[C@@H]2C)cc1
composite z-score [1]: 0.668 | z-score [2]: -5.03 | composite z-score [3]: -0.161 | composite z-score [4]: 0.674 | composite z-score [5]: 0.167 | composite z-score [6]: -0.0685 | composite z-score [7]: -0.156 | composite z-score [8]: -0.135 | composite z-score [9]: 0.652 | composite z-score [10]: 0.883

NCCCCCNC(=O)[C@H]1C[C@H]2C(=O)N3CCC[C@H]3C(=O)N2[C@H]1c1ccc(O)cc1
composite z-score [1]: 1.39 | z-score [2]: -0.0865 | composite z-score [3]: 0.84 | composite z-score [4]: 1.99 | composite z-score [5]: 1.13 | composite z-score [6]: 0.212 | composite z-score [7]: 0.264 | composite z-score [8]: 1.19 | composite z-score [9]: 1.07 | composite z-score [10]: 1.1

O=C1[C@@]23C=C(Br)[C@H](C[C@@H]2COC3)[C@]12CO2
composite z-score [1]: -2.09 | z-score [2]: -1.96 | composite z-score [3]: -1.16 | composite z-score [4]: -1.01 | composite z-score [5]: -1.25 | composite z-score [6]: 0.0388 | composite z-score [7]: -0.234 | composite z-score [8]: 0.0256 | composite z-score [9]: -0.0722 | composite z-score [10]: -1.5

CCCCC(=C=CC[C@@H](O)c1ccc(CO)o1)CCO
composite z-score [1]: 0.378 | z-score [2]: -0.379 | composite z-score [3]: 0.38 | composite z-score [4]: -0.111 | composite z-score [5]: -0.641 | composite z-score [6]: -0.0462 | composite z-score [7]: 0.365 | composite z-score [8]: -0.158 | composite z-score [9]: 0.148 | composite z-score [10]: -0.168

CC(C)(C)OC(=O)CC[C@]1(C(N)=O)N=C(c2ccc(OCCCO)cc2)O[C@H]1c1ccccc1
composite z-score [1]: -0.0059 | z-score [2]: 0.666 | composite z-score [3]: -0.23 | composite z-score [4]: 2.64 | composite z-score [5]: 1.66 | composite z-score [6]: 0.116 | composite z-score [7]: 0.707 | composite z-score [8]: 1.36 | composite z-score [9]: 3.07 | composite z-score [10]: 2.12

Cc1ccc(C2C3C(=O)CC4C(=O)N(c5ccccc5)C(=O)C4C3CN2S(=O)(=O)c2ccc(C)cc2)cc1 (stereo not given)
composite z-score [1]: 0.808 | z-score [2]: -0.418 | composite z-score [3]: 0.0699 | composite z-score [4]: 1.33 | composite z-score [5]: 0.531 | composite z-score [6]: 0.374 | composite z-score [7]: 0.343 | composite z-score [8]: -0.308 | composite z-score [9]: 1.66 | composite z-score [10]: 0.644

COc1ccc([C@H]2C[C@H]3C(Br)=C[C@@]2(CO)C(=O)[C@]32CO2)cc1
composite z-score [1]: -0.368 | z-score [2]: -2.02 | composite z-score [3]: 0.122 | composite z-score [4]: -0.282 | composite z-score [5]: -0.38 | composite z-score [6]: 0.0286 | composite z-score [7]: -0.262 | composite z-score [8]: -0.0827 | composite z-score [9]: 0.291 | composite z-score [10]: 0.0471

NC(=O)[C@@H]1[C@H]2C(=O)O[C@H](c3ccccc3)[C@H](c3ccccc3)N2[C@H](c2ccc(OCCO)cc2)[C@@]12C(=O)Nc1ccc(C#CC3=CCCCC3)cc12
composite z-score [1]: 1.36 | z-score [2]: -3.2 | composite z-score [3]: 0.759 | composite z-score [4]: 0.658 | composite z-score [5]: -0.223 | composite z-score [6]: 0.0182 | composite z-score [7]: 0.031 | composite z-score [8]: 0.0415 | composite z-score [9]: 1.06 | composite z-score [10]: 0.711

CN(C)CCCCCCNC(=O)[C@@H]1C[C@@H]2C(=O)N[C@@H](CCCC[N+](C)(C)C)C(=O)N2[C@@H]1c1ccc(O)cc1
composite z-score [1]: -1.27 | z-score [2]: 1.61 | composite z-score [3]: 0.839 | composite z-score [4]: -1.01 | composite z-score [5]: -0.702 | composite z-score [6]: -0.216 | composite z-score [7]: -0.358 | composite z-score [8]: -0.277 | composite z-score [9]: 0.964 | composite z-score [10]: 0.257

O=C1NC(=O)C2C1C=CC(C(O)C=Cc1ccc([N+](=O)[O-])cc1)N2Nc1ccc(Cl)cc1Cl (stereo not given)
composite z-score [1]: 0.0788 | z-score [2]: 0.498 | composite z-score [3]: 0.0391 | composite z-score [4]: 2.14 | composite z-score [5]: 0.713 | composite z-score [6]: -0.031 | composite z-score [7]: 0.317 | composite z-score [8]: 0.0884 | composite z-score [9]: 1.52 | composite z-score [10]: 1.49

CCCCN1CC=CC23O[C@@H]4/C=C\CCCOC(=O)C4[C@H]2C(=O)N(CCCCCO)[C@@H]3C1=O (stereo not given in full)
composite z-score [1]: -0.766 | z-score [2]: -0.895 | composite z-score [3]: -0.68 | composite z-score [4]: -0.803 | composite z-score [5]: -1.24 | composite z-score [6]: -0.172 | composite z-score [7]: -0.221 | composite z-score [8]: -0.357 | composite z-score [9]: 0.328 | composite z-score [10]: -0.509

CC(C)CCC[C@@H](C)[C@H]1CC[C@@]2(C)C3=C(CC[C@]12C)[C@@]1(C)CC[C@H](OC(=O)c2ccc(C(F)(F)F)nc2)C(C)(C)C1CC3 (stereo not given in full)
composite z-score [1]: 0.592 | z-score [2]: 0.336 | composite z-score [3]: 0.31 | composite z-score [4]: -0.0347 | composite z-score [5]: -0.337 | composite z-score [6]: -0.162 | composite z-score [7]: 0.0141 | composite z-score [8]: -0.68 | composite z-score [9]: 0.69 | composite z-score [10]: 0.328

CCCC=C(CCC)[C@@H](NC(=O)OCC(C)C)c1ccccc1
composite z-score [1]: 0.861 | z-score [2]: -1.18 | composite z-score [3]: -0.0453 | composite z-score [4]: 1.65 | composite z-score [5]: 0.438 | composite z-score [6]: 0.806 | composite z-score [7]: 0.717 | composite z-score [8]: 1.99 | composite z-score [9]: 0.226 | composite z-score [10]: 0.703

CC(=O)n1cc(C(O)C2C=CC3C(=O)NC(=O)C3N2Nc2ccccn2)c2ccccc21 (stereo not given)
composite z-score [1]: -0.0484 | z-score [2]: -0.75 | composite z-score [3]: 0.0729 | composite z-score [4]: -0.2 | composite z-score [5]: -0.36 | composite z-score [6]: -0.124 | composite z-score [7]: -0.138 | composite z-score [8]: -0.0615 | composite z-score [9]: -0.19 | composite z-score [10]: 0.751

CC1CC/C=C\[C@H]2OC34C=CCN(Cn5nnc6ccccc65)C(=O)[C@H]3N(CCCCCO)C(=O)[C@@H]4C2C(=O)O1 (stereo not given in full)
composite z-score [1]: -1.05 | z-score [2]: 0.814 | composite z-score [3]: -1.54 | composite z-score [4]: -0.881 | composite z-score [5]: 0.0455 | composite z-score [6]: -0.197 | composite z-score [7]: -0.283 | composite z-score [8]: 0.558 | composite z-score [9]: -0.722 | composite z-score [10]: -1.3

CO[C@H]1O[C@H](CO)[C@@H](OC(=O)Nc2ccc(Br)cc2)[C@@H]2OC(=O)[C@H](Cc3cccc(Br)c3)C/C=C/C[C@@H](Cc3cccc(Br)c3)C(=O)O[C@@H]12
composite z-score [1]: -0.852 | z-score [2]: -3.26 | composite z-score [3]: -0.402 | composite z-score [4]: 0.404 | composite z-score [5]: 0.609 | composite z-score [6]: -0.12 | composite z-score [7]: -0.221 | composite z-score [8]: -0.1 | composite z-score [9]: -0.284 | composite z-score [10]: 0.386

CC1CC/C=C\[C@H]2OC34C=CCN(c5ccc6ccccc6c5)C(=O)[C@H]3N(CCO)C(=O)[C@@H]4C2C(=O)O1 (stereo not given in full)
composite z-score [1]: -0.619 | z-score [2]: -0.626 | composite z-score [3]: -2.09 | composite z-score [4]: -0.832 | composite z-score [5]: -0.202 | composite z-score [6]: -0.205 | composite z-score [7]: 0.192 | composite z-score [8]: 0.831 | composite z-score [9]: 3.26 | composite z-score [10]: -1.01

COCCOC(=O)N1C(=O)[C@@]2(c3ccccc31)[C@H](C(=O)N1CCCCCCC1)[C@H]1C(=O)O[C@H](c3ccccc3)[C@H](c3ccccc3)N1[C@@H]2c1ccc(OCCO)cc1
composite z-score [1]: 1.63 | z-score [2]: -2.07 | composite z-score [3]: 1.91 | composite z-score [4]: 3.2 | composite z-score [5]: 1.76 | composite z-score [6]: 1.65 | composite z-score [7]: 3.65 | composite z-score [8]: 3.67 | composite z-score [9]: 5.73 | composite z-score [10]: 4.02

Reference: PubChem BioAssay
